What all share (assay): NCI-60 one-dose screen, 48 h (100 = growth as untreated, 0 = no growth, -100 = all killed)
Conditions in all cases: 10 µM unless noted

The subject of assay [1] is HCT-15 colon.
The subject of assay [2] is HT29 colon.
Assay [3] deals with SNB-75 CNS.
Assay [4] relates to SNB-19 CNS.
Assay [5] relates to U251 CNS.
Assay [6] concerns PC-3 prostate.
The subject of assay [7] is SK-MEL-5 melanoma.
For assay [8], the system named is UACC-62 melanoma.
Assay [9] relates to LOX IMVI melanoma.
Assay [10] deals with SK-MEL-28 melanoma.

This is part of a sample that, as a whole, favours compounds with a hit. Of some 83,000 tested, about 20% had one in any assay.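 The test compound was applied at a single concentration to cells in 96-well plates for 48 hours, and percent growth was recorded.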 Values without a mark were called inactive. Calls of active or inactive are those of the source. The calls were made as follows: active = growth percent below 10; inactive = the rest.

As for `O=C(O)c1ccc(CNS(=O)(=O)c2ccc3ccccc3c2)cc1`, the growth was 104% in assay [1]; 102% in assay [2]; 90.8% in assay [3]; 104% in assay [4]; 106% in [5]; 104% in [6]. For the same compound, the growth in [7] is 105%; in assay [8] it was 102%; in [9], 100%; in [10] it was 106%.

`Cc1cc2c(cc1C)[n+](Cc1ccc3ccccc3n1)cn2Cc1ccc2ccccc2n1`: the growth was 66.2% in [1]; -14.5% (active) in [2]; -1.25% (active) in [3]; 16.4% in [4]; 7.2% (active) in [5]; -7.23% (active) in [6]. The growth in assay [7] is -93.1% (active); in assay [8], -38.1% (active); in [9] it was -56.9% (active); in assay [10], 10.2%.

For `Clc1ccc2c(c1)C(Br)c1cc(Cl)cc(Cl)c1-2` (stereo not given), the growth in assay [1] is 78.1%; in assay [2] it was 111%; in [3], 73.5%; in [4] it was 90.9%; in assay [5], 79.5%; in [6], 82.6%. Moreover, the growth is 51.2% in [7], 66.1% in assay [8], 4.27% (active) in assay [9] and 112% in [10].

With `COC(=O)CC1=C(c2ccc([N+](=O)[O-])cc2)CCC1=O`, the growth is 89.6% in assay [1]; 107% in assay [2]; 82% in assay [3]; 109% in assay [4]; 103% in assay [5]; 91.9% in assay [6]. Moreover, the growth was 103% in assay [7], 100% in assay [8], 94.6% in [9] and 109% in assay [10].

For the compound `CC(C)N(Cc1ccccc1)c1c(S)ssc1=S`, the growth in assay [1] was 10.4%; in assay [2], 3.11% (active); in assay [3], -2.3% (active); in assay [4], 20.9%; in assay [5], 5.51% (active); in assay [6] it was 1.17% (active). Further, the growth in assay [7] is -75.9% (active); in assay [8], 34.1%; in assay [9] it was 10.1%; in assay [10] it was 21.8%.

In the case of `CCCCCc1c(C)[nH]c(/C=C2\N=C(c3ccc[nH]3)C=C2OCc2ccccc2)c1C`, the growth in assay [1] was -60% [100 µM] (active); in assay [2] it was -80.9% [100 µM] (active); in [3], -78.1% [100 µM] (active); in assay [4], -92.8% [100 µM] (active); in assay [5], -93.7% [100 µM] (active); in [6], -69.5% [100 µM] (active). Besides, the growth in assay [7] is -66.9% [100 µM] (active); in assay [8] it was -92.7% [100 µM] (active); in assay [9] it was -62.6% [100 µM] (active); in assay [10], -89.8% [100 µM] (active).

On to `COc1cc(C2CC(C3C(=O)N(C)C(=O)N(C)C3=O)=NN2C=O)cc(OC)c1OC` (stereo not given), for which the growth is 102% in [1]; 76.2% in assay [2]; 94.8% in assay [3]; 100% in assay [4]; 96.3% in assay [5]; 75.9% in [6]. Besides, the growth was 113% in [7], 93.9% in [8], 97.7% in assay [9] and 108% in assay [10].

For `O=c1[nH]c(SCc2ccccc2)nc2nc(Nc3ccc(NC(=S)Nc4ccccc4)cc3)nc(-c3ccc(O)cc3O)c12`, the growth in assay [1] is 108%; in assay [2], 115%; in [3], 84.6%; in assay [4] it was 86.9%; in [5], 85.3%; in [6] it was 82.6%. The growth in [7] is 101%; in [8], 87.9%; in assay [9], 98%; in assay [10], 94.3%.

Turning to `COC(=O)[C@H](Cc1cnc[nH]1)NC(=O)[C@@H](NC(=O)Nc1cc(C(F)(F)F)cc(C(F)(F)F)c1)C(C)C`, the growth in assay [1] is 35.4% [100 µM]; in assay [2], -80.3% [100 µM] (active); in assay [3], -95.3% [100 µM] (active); in assay [4] it was -96.3% [100 µM] (active); in assay [5], -96.8% [100 µM] (active); in [6] it was -93.2% [100 µM] (active). Also, the growth in assay [7] is -91.5% [100 µM] (active); in assay [8], -96.2% [100 µM] (active); in [9], -84.5% [100 µM] (active); in [10], -96.1% [100 µM] (active).

As for `O=C(NC1CCS(=O)(=O)C1)c1ccc(C(=O)c2ccccc2)cc1` (stereo not given), the growth in assay [1] is 101%; in assay [2], 106%; in assay [3], 90.9%; in [4], 97.9%; in assay [5] it was 90.1%; in assay [6], 101%. Besides, the growth in assay [7] is 110%; in assay [8] it was 95.6%; in assay [9], 95.6%; in assay [10], 89.2%.

Consider `C[C@H](C(=O)N[C@@H](Cc1ccc(-c2ccccc2)cc1)C(=O)NC1CC(C)(C)N(C)C(C)(C)C1)c1ccc(-c2ccccc2)c(F)c1`, for which the growth was -81.2% (active) in assay [1]; -76.2% (active) in [2]; -29% (active) in assay [3]; -72.6% (active) in [4]; -74.7% (active) in [5]; -70.5% (active) in assay [6]. The growth in assay [7] is -94.7% (active); in [8], -57.6% (active); in [9], -83.8% (active); in [10], -73% (active).

Turning to `COc1ccc(NC(=O)c2ccccc2-c2ccccc2)c(C(N)=O)c1`, the growth is 32.8% in assay [1]; 11.4% in assay [2]; -10.7% (active) in assay [3]; 39.8% in assay [4]; 45.9% in assay [5]; 32.8% in assay [6]. Moreover, the growth is 29.7% in assay [7], 55.7% in assay [8], 36.9% in [9] and 59.7% in assay [10].

The values are drawn from PubChem BioAssay (NCI).
